Here are results for 51 compounds from PubChem BioAssay (NCATS).

Values joined by “and” are separate entries in the source; they are usually repeats but may differ in a detail not shown here. Equal entries are not always repeated. Unmarked numbers belong to inactive results. Results filed as inconclusive are left out. For some assays here: Results with a measured potency or affinity are listed apart. Active and inactive are the calls of the source.

For test [1] the following is noted: Ebola virus entry assay, green channel fluorescence.
For test [2] the following is noted: Ebola virus entry assay, reporter ratio channel; Channel type: primary.
The conditions of test [3]: Ebola virus entry assay, blue channel (ratio component).
The nature of test [4]: qHTS Assay for Identifying Gametocytocidal Compounds (AID 743244; active = well fitted curve in the direction sought with a large enough effect; an effect the other way counts as inactive or inconclusive;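 note: % is set by controls: 0 for no effect and ±100 for the full control effect; actives lower the fluorescent signal which means gametocytes are killed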). Particulars: P. falciparum 3D7 stage III-V gametocytes, alamarBlue, 72 h; max response: stronger effect = lower value. An outline of the steps:
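Late gametocytes (III–V), P. falciparum 3D7; 72 h drug, then 24 h alamarBlue; resazurin reduction read by fluorescence.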

Test [5] can be described thus: qHTS assay for cell viability of HEK293 cells (AID 743288; active = well fitted curve in the direction sought with a large enough effect; an effect the other way counts as inactive or inconclusive; note: % is set by controls: 0 for no effect and ±100 for the full control effect; nearly all actives have a fitted effect of over 50% in size). As to conditions: ATP luminescence (CellTiter-Glo), 18 h; max response: stronger effect = lower value. An outline of the steps: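 HEK293 parental, 2,000 cells/well; ≥5 h pre-incubation 37 C; pintool compound addition; 18 h, 37 C; CellTiter-Glo 30 min RT; luminescence read.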
The conditions of test [6]: Ebola virus entry cell assay, ratio channel.
A short description of test [7]: Immunotoxin (HA22) sensitization/mitigation study. Vehicle arm (PBS) (AID 1159510). Note: potency is the fitted concentration of half-maximal effect. As to conditions: cancer cells viability with PBS vehicle (HA22 study); series mostly up to 46.1 µM.
Test [8] in a line: qHTS assay for cell viability of the p53RE-bla HCT-116 cell line (AID 743292; active = well fitted curve in the direction sought with a large enough effect; an effect the other way counts as inactive or inconclusive; note: % is set by controls: 0 for no effect and ±100 for the full control effect; nearly all actives have a fitted effect of over 55% in size). Particulars: p53RE-bla HCT-116 viability, ATP luminescence, 16 h; series mostly up to 95 µM. An outline of the steps: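 Luminescent ATP quantitation (CellTiter-Glo) served as the viability read-out; reagent was added after 16 h compound exposure at 37 C and read after 30 min at room temperature. Cells: p53RE-bla HCT-116, 4,000 per well.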
(Quantitative high-throughput screening tests each substance at several concentrations.)

On to `CCN(CC)CCNC(=O)c1ccc(NC(C)=O)cc1`, for which the outcome in test [1], in test [2] and in test [3] was inactive.

In the case of `Cn1c(NCCN(CCO)CCCc2ccc([N+](=O)[O-])cc2)cc(=O)n(C)c1=O`, the compound was called inactive in test [1], in test [2] and in test [3].

On to `CC(=O)N[C@@H](Cc1ccc(O)cc1)C(=O)O`, for which the result in test [1], in test [2] and in test [3] was inactive.

`C[C@@H]1CN(c2c(F)c(N)c3c(=O)c(C(=O)O)cn(C4CC4)c3c2F)C[C@H](C)N1`: the outcome in test [1], in test [2] and in test [3] was inactive.

As to `CC(=O)Oc1ccccc1C(=O)O`, the result in test [1], in test [2] and in test [3] was inactive.

As for `OCc1ccccn1`, the call in test [1], in test [2] and in test [3] was inactive.

Consider `Cc1cc(O)ccc1Cl`, for which the max response in test [4] is 25.2%. The result in test [1], in test [2] and in test [3] was inactive.

Turning to `Oc1c(I)cc(I)c2cccnc12`, the result in test [1], in test [2] and in test [3] was inactive.

As for `CCN1CCc2nc(N)oc2CC1`, the compound was called inactive in test [1], in test [2] and in test [3].

Turning to `COCCOCCO`, the max response in test [4] is -9.77%. The call in test [1], in test [2] and in test [3] was inactive.

For the compound `Cc1cccc(C)c1NC(=O)c1ccccc1C(=O)O`, the outcome in test [1], in test [2] and in test [3] was inactive.

Take `CC1=C(C(=O)O)N2C(=O)[C@@H](N)[C@H]2SC1`: the compound was classed as inactive in test [1], in test [2] and in test [3].

For `C=CCNC(N)=S`, the compound was called inactive in test [1], in test [2] and in test [3].

On to `COc1ncnc(NS(=O)(=O)c2ccc(N)cc2)c1OC`, for which the result in test [1], in test [2] and in test [3] was inactive.

Take `N[C@H]1C(O)O[C@H](CO)[C@@H](O)[C@@H]1O` (some centres undefined): the compound was classed as inactive in test [1], in test [2] and in test [3].

With `COc1ccc2cc(CCC(C)=O)ccc2c1`, the outcome in test [1], in test [2] and in test [3] was inactive.

Take `OCCCc1ccccc1`: the compound was called inactive in test [1], in test [2] and in test [3].

For the compound `COC(=O)c1cncn1C(C)c1ccccc1` (centres undefined), in test [4], the max response was -7.45%. In addition, the outcome in test [1], in test [2] and in test [3] was inactive.

With `CN1CCN(c2c(F)cc3c(=O)c(C(=O)O)cn4c3c2OCN4C)CC1`, the compound was called inactive in test [1], in test [2] and in test [3].

Consider `CCOC(=O)c1cccnc1`, for which the compound was classed as inactive in test [1], in test [2] and in test [3].

On to `[O-][n+]1cccc(CO)c1`, for which the call in test [1], in test [2] and in test [3] was inactive.

In the case of `COc1ccccc1N1CCN(CC(O)COc2cc(OC)c(OC)c(OC)c2)CC1` (centres undefined), the compound was classed as inactive in test [1], in test [2] and in test [3].

Take `CCOC(=O)c1c(C)n(C)c2ccc(O)cc12`: the compound was classed as inactive in test [1], in test [2] and in test [3].

For `O=C(Nc1cccc(C2=NCCN2)c1)Nc1cccc(C2=NCCN2)c1`, the compound was classed as inactive in test [1], in test [2] and in test [3].

For the compound `CC(C[N+](C)(C)C)OC(N)=O` (centres undefined), the compound was called inactive in test [1], in test [2] and in test [3].

In the case of `NCCCC(N)(C(=O)O)C(F)F` (centres undefined), the result in test [1], in test [2] and in test [3] was inactive.

Regarding `O=C(O)c1ccccc1NCCc1ccccc1`, the call in test [1], in test [2] and in test [3] was inactive.

Turning to `O=C(Nc1ccc(Oc2ccc(Cl)cc2)c(Cl)c1)c1cc(I)cc(I)c1O`, the result in test [1], in test [2] and in test [3] was inactive.

Turning to `CC(C)CCCC(C)CCCC(C)CCCCC(C)CCCC(C)CCCC(C)C` (centres undefined), the outcome in test [1], in test [2] and in test [3] was inactive.

Regarding `[O-][n+]1cccc(/C(Cl)=N/OC[C@@H](O)CN2CCCCC2)c1`, the outcome in test [1], in test [2] and in test [3] was inactive.

With `CCN(CC)CCc1nc(-c2ccccc2)no1`, the call in test [1], in test [2] and in test [3] was inactive.

On to `O=C(O)C(Cl)Cl`, for which the max response in test [4] is -4.42% and 4.64%. Moreover, the compound was called inactive in test [1], in test [2] and in test [3].

`CN1C(=O)CC[C@H]1c1cccnc1`: the call in test [1], in test [2] and in test [3] was inactive.

`CCn1cc(C(=O)O)c(=O)c2cc3c(cc21)OCO3`: the outcome in test [1], in test [2] and in test [3] was inactive.

Regarding `NCCS`, the compound was classed as inactive in test [1], in test [2] and in test [3].

Turning to `Cc1cccc(C)c1NC(=O)c1ccc(N)cc1`, the outcome in test [1], in test [2] and in test [3] was inactive.

`CCCCCCCCOc1ccc(C(=O)c2ccccc2)c(O)c1`: the call in test [1], in test [2] and in test [3] was inactive.

For the compound `CN1Cc2cc(C(=O)N3CCC(C4CCNCC4)CC3)ccc2N[C@@H](CC(=O)O)C1=O`, the outcome in test [1], in test [2] and in test [3] was inactive.

On to `COc1cc2c(cc1OC)C(=O)CC2`, for which the call in test [1], in test [2] and in test [3] was inactive.

In the case of `O=[N+]([O-])c1c2ccccc2cc2ccccc12`, the max response in test [4] was -7.57%; in test [5] it was -0.948%. Moreover, the compound was called inactive in test [1], in test [2] and in test [3].

One may read the AC50 as the concentration at which the activity in the assay is half-maximal. For the compound `COc1cccc2c1C(=O)c1c(O)c3c(c(O)c1C2=O)C[C@](O)(C(=O)CO)C[C@@H]3O[C@H]1C[C@H](N)[C@@H](O)[C@H](C)O1`, the AC50 in test [6] was 7.08 µM (active).

As to `O=C1C(I)=CC(=C(c2cc(I)c(O)c(I)c2)c2ccccc2C(=O)O)C=C1I`, the max response in test [4] is 4.96% and 16.9%. For the same compound, the outcome in test [1], in test [2] and in test [3] was inactive.

Consider `Cc1nn(Cc2ccccc2Cl)c(C)c1CN(C)CC(O)COc1ccc(Cl)cc1` (centres undefined), for which, in test [7], the Potency is 26.4 µM (active).

With `CCOCCOC(C)=O`, the max response in test [4] was 4.31%. Also, the Potency result in test [8] was “inactive”. Moreover, the call in test [1], in test [2] and in test [3] was inactive.

As for `Cn1c(=O)c(F)c(Nc2ccc(I)cc2F)c2c(=O)n(C[C@@H](O)CO)cnc21`, the Potency in test [7] is 23.5 µM (active).

`CC(=O)c1c(C)c2cnc(Nc3ccc(N4CCNCC4)cn3)nc2n(C2CCCC2)c1=O`: in test [7], the Potency is 16.6 µM (active).

As to `CC(O)CN1CCN(CC(=O)[O-])CCN(CC(=O)[O-])CCN(CC(=O)[O-])CC1.[Gd+3]` (centres undefined), the max response in test [4] was 1.03% and -10.9%. In addition, the outcome in test [2] and in test [3] was inactive.

Regarding `CC(=O)NC(C)c1ccc(Oc2ccc(OC(C)C)cc2)cc1` (centres undefined), the Potency in test [7] is 16.6 µM (active).

Turning to `CN[C@@H](C)[C@H](O)c1ccccc1`, the max response in test [4] is -11.3%. Further, the compound was classed as inactive in test [1], in test [2] and in test [3].

Consider `CN1[C@@H]2CC[C@H]1CC(OC(=O)C(O)c1ccccc1)C2` (some centres undefined), for which the result in test [3] was inactive.

On to `C/C(=C\C(=O)Nc1ccccc1C(=O)O)c1ccc2ccccc2c1`, for which, in test [7], the Potency was 16.6 µM (active).
